Several values for one entry are separate records, joined by “and”; a condition that tells them apart may be missing. Equal values may be shown once. This is part of a sample that, as a whole, favours compounds with a hit. Of some 83,000 tested, about 20% had one in any assay.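 Step 1: grow cells in 96-well plates. Step 2: add test compound at a single concentration. Step 3: incubate 48 h. Step 4: record percent growth.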 Activity calls are given as the source filed them. Rule for the calls: active = growth percent below 10; inactive = the rest.
Tests used:
Test in all cases: NCI-60 one-dose screen, 48 h (100 = growth as untreated, 0 = no growth, -100 = all killed)
Conditions in all cases: 10 µM unless noted
SK-MEL-2 melanoma = test system: SK-MEL-2 melanoma
EKVX NSCLC = test system: EKVX NSCLC
SN12C renal = test system: SN12C renal
UO-31 renal = test system: UO-31 renal
TK-10 renal = test system: TK-10 renal
ACHN renal = test system: ACHN renal
CAKI-1 renal = test system: CAKI-1 renal
A498 renal = test system: A498 renal
CCRF-CEM leukemia = test system: CCRF-CEM leukemia
MOLT-4 leukemia = test system: MOLT-4 leukemia
SR leukemia = test system: SR leukemia
RPMI-8226 leukemia = test system: RPMI-8226 leukemia
OVCAR-8 ovarian = test system: OVCAR-8 ovarian
OVCAR-5 ovarian = test system: OVCAR-5 ovarian
OVCAR-4 ovarian = test system: OVCAR-4 ovarian
SK-OV-3 ovarian = test system: SK-OV-3 ovarian
IGROV1 ovarian = test system: IGROV1 ovarian
OVCAR-3 ovarian = test system: OVCAR-3 ovarian
NCI/ADR-RES ovarian = test system: NCI/ADR-RES ovarian
HS 578T breast = test system: HS 578T breast

Measured: growth

O=C(Nc1ccc([N+](=O)[O-])cc1Cl)c1cc(Cl)ccc1O
inactive: OVCAR-5 ovarian 23.6% and 41.7% | OVCAR-4 ovarian 22.6% and 17.4% | IGROV1 ovarian 14.4%
4.16% (active) and 12.8% (inactive): SK-OV-3 ovarian
active: SK-MEL-2 melanoma -53.2% and -51.7% | EKVX NSCLC -3.89% and 6.47% | SN12C renal -6.44% and 3.08% | UO-31 renal -43.8% and -31.8% | TK-10 renal -5.15% and 7.49% | ACHN renal -3.01% and 8.03% | CAKI-1 renal -0.639% and -4.62% | A498 renal -22% | CCRF-CEM leukemia -20% and 9.33% | MOLT-4 leukemia -44.2% and -6.34% | SR leukemia -3.74% | RPMI-8226 leukemia -31.8% and 1.92% | OVCAR-8 ovarian -20.6% and 5.74% | OVCAR-3 ovarian -10.7% and -2.45% | NCI/ADR-RES ovarian -26.7% and -15.9%

O=[N+]([O-])c1ccc(-n2[nH]nnc2=S)cc1
inactive: SK-MEL-2 melanoma 109% | EKVX NSCLC 101% | SN12C renal 94% | UO-31 renal 80.5% | TK-10 renal 116% | ACHN renal 102% | CAKI-1 renal 95.6% | A498 renal 95.1% | CCRF-CEM leukemia 106% | MOLT-4 leukemia 102% | SR leukemia 92.1% | RPMI-8226 leukemia 102% | OVCAR-8 ovarian 107% | OVCAR-5 ovarian 102% | OVCAR-4 ovarian 92% | SK-OV-3 ovarian 103% | IGROV1 ovarian 91.3% | OVCAR-3 ovarian 110% | NCI/ADR-RES ovarian 106%

O=C(Cc1cccc2ccccc12)N/N=C/c1ccc2c(c1)CCC2
inactive: SK-MEL-2 melanoma 84.6% | EKVX NSCLC 78.8% | SN12C renal 84% | UO-31 renal 63.3% | TK-10 renal 89.4% | ACHN renal 83.4% | CAKI-1 renal 66.1% | A498 renal 72.7% | CCRF-CEM leukemia 65.2% | MOLT-4 leukemia 47.9% | SR leukemia 23% | RPMI-8226 leukemia 75.1% | OVCAR-8 ovarian 72.3% | OVCAR-5 ovarian 80.9% | OVCAR-4 ovarian 104% | SK-OV-3 ovarian 83.2% | IGROV1 ovarian 47.8% | OVCAR-3 ovarian 75.8% | HS 578T breast 85.3% | NCI/ADR-RES ovarian 31%

COc1ccc2c(=O)cc(-c3ccccc3)[nH]c2c1
31.4% (inactive) and -8.1% (active): SK-MEL-2 melanoma
21.8% (inactive) and 2.02% (active): RPMI-8226 leukemia
41.7% (inactive) and 8.7% (active): UO-31 renal
26.9% (inactive) and 6.72% (active): MOLT-4 leukemia
5.46% (active) and 23.9% (inactive): SK-OV-3 ovarian
17.5% (inactive) and 8.21% (active): OVCAR-8 ovarian
active: SR leukemia 4.49% | OVCAR-3 ovarian -47.7% and -45.4% | NCI/ADR-RES ovarian -12.9%
inactive: EKVX NSCLC 48.9% and 18.9% | SN12C renal 45.7% and 42.7% | TK-10 renal 48.4% and 63.7% | ACHN renal 54.4% and 51.9% | CAKI-1 renal 24.6% | A498 renal 50.7% | CCRF-CEM leukemia 14% and 12.2% | OVCAR-5 ovarian 49.4% and 46.3% | OVCAR-4 ovarian 53.1% and 36.7% | IGROV1 ovarian 33.2% | HS 578T breast 31.5% and 58.9%

O=Nc1ccc(O)cc1
inactive: SK-MEL-2 melanoma 96.7% and 109% | EKVX NSCLC 91.6% and 105% | SN12C renal 96.1% and 97.3% | UO-31 renal 90.7% and 62.9% | TK-10 renal 107% and 105% | ACHN renal 81.3% and 75% | CAKI-1 renal 97.9% | A498 renal 122% and 130% | CCRF-CEM leukemia 75.4% and 56.1% | MOLT-4 leukemia 82.5% and 89.2% | SR leukemia 79.4% and 74.3% | RPMI-8226 leukemia 97.6% and 103% | OVCAR-8 ovarian 106% and 92.4% | OVCAR-5 ovarian 105% and 98.9% | OVCAR-4 ovarian 108% and 106% | SK-OV-3 ovarian 108% and 107% | IGROV1 ovarian 91.7% and 82% | OVCAR-3 ovarian 89.2% and 97.7% | HS 578T breast 104% and 96.6% | NCI/ADR-RES ovarian 89.3% and 84.6%

CO/N=C/C=C\C(=O)N/C=C/C[C@H]1/C=C/[C@H](O)/C=C\C=C\c2cccc(O)c2C(=O)O1
active: SK-MEL-2 melanoma 5.72% and -20.7% | CAKI-1 renal 9.88% and 2.94%
6.08% (active) and 20.5% (inactive): SR leukemia
14.2% (inactive) and -7.71% (active): UO-31 renal
inactive: EKVX NSCLC 35.1% and 47.9% | SN12C renal 48.5% and 40.9% | TK-10 renal 53.9% and 52% | ACHN renal 31.1% and 22.4% | A498 renal 44.1% and 10.3% | CCRF-CEM leukemia 33% and 32.7% | MOLT-4 leukemia 27.7% and 14.6% | RPMI-8226 leukemia 12.8% and 11.6% | OVCAR-8 ovarian 27.5% and 29.7% | OVCAR-5 ovarian 39.5% and 44.7% | OVCAR-4 ovarian 72% and 69.4% | SK-OV-3 ovarian 49.6% and 35% | IGROV1 ovarian 36.5% and 40.3% | OVCAR-3 ovarian 60.9% and 36.3% | NCI/ADR-RES ovarian 44.4% and 32.6%

CCN(CC)CCC(CNc1c2ccc([N+](=O)[O-])cc2nc2cc(OC)c(OC)cc12)c1ccccc1 (centres undefined)
27.3% (inactive) and -64.1% (active): SK-OV-3 ovarian
30.5% (inactive) and -58.4% (active): NCI/ADR-RES ovarian
active: SK-MEL-2 melanoma -11.9% and -77.5% | EKVX NSCLC -23.6% and -87.3% | SN12C renal -27.1% and -91.6% | UO-31 renal -73.9% and -99.4% | TK-10 renal -4.61% and -89.9% | ACHN renal -58.9% and -76.9% | CAKI-1 renal 8.78% and -76.1% | A498 renal -16.9% | CCRF-CEM leukemia 1.82% and -50.9% | MOLT-4 leukemia 5.7% | SR leukemia -14.8% | RPMI-8226 leukemia -5.85% and -73% | OVCAR-8 ovarian 6.28% and -80.7% | OVCAR-5 ovarian -13.3% and -83.9% | OVCAR-4 ovarian -53.2% and -94.6% | IGROV1 ovarian -49.8% and -64% | OVCAR-3 ovarian -38% and -100%

O=S1(=O)CC(Br)C(Br)C1 (centres undefined)
inactive: SK-MEL-2 melanoma 82.4% and 83.3% | EKVX NSCLC 93.9% | SN12C renal 93.2% and 88.3% | UO-31 renal 64.9% and 77% | TK-10 renal 40% and 63.8% | ACHN renal 42.2% and 69.8% | CAKI-1 renal 45.1% and 65.5% | A498 renal 112% | CCRF-CEM leukemia 33.7% | MOLT-4 leukemia 61.3% and 68.6% | SR leukemia 53.6% | RPMI-8226 leukemia 85.5% and 82.5% | OVCAR-8 ovarian 62.7% and 88.9% | OVCAR-5 ovarian 96.4% and 108% | OVCAR-4 ovarian 63.1% and 96% | SK-OV-3 ovarian 105% and 110% | IGROV1 ovarian 90.1% and 59% | OVCAR-3 ovarian 50.3% and 75.7% | NCI/ADR-RES ovarian 68.5% and 110%

O=C(O)C1(C(=O)O)CCC1.[NH2-].[NH2-].[Pt+2]
inactive: SK-MEL-2 melanoma 97.8% and 104% | EKVX NSCLC 97.1% and 106% | SN12C renal 102% and 103% | UO-31 renal 75.6% and 103% | TK-10 renal 111% and 104% | ACHN renal 96.4% and 103% | CAKI-1 renal 88% and 81.1% | A498 renal 111% and 98.4% | CCRF-CEM leukemia 90.8% | MOLT-4 leukemia 113% and 67% | SR leukemia 122% and 50.7% | RPMI-8226 leukemia 104% | OVCAR-8 ovarian 102% | OVCAR-5 ovarian 97.6% and 83.7% | OVCAR-4 ovarian 109% and 92.2% | SK-OV-3 ovarian 104% and 107% | IGROV1 ovarian 95.6% | OVCAR-3 ovarian 117% and 105% | NCI/ADR-RES ovarian 103% and 99.7%
